High-throughput results: PubChem BioAssay, National Center for Advancing Translational Sciences (NCATS)
The list is not random: actives were taken first. Their share in the collection is about 2.4%.
D2 ag-1 = Beta-Arrestin HTS for Positive Allosteric Modulators of the Human D2 Dopamine Receptor: Agonists; D(2) dopamine receptor (Homo sapiens), P14416; DiscoveRx PathHunter D2 beta-arrestin, luminescence, 90 min; 100% = 57 uM dopamine signal; activation, % (test concentration not listed); 360,000 tested, 0.084% active; AID 624465, 2012; in the data active means activation above about 40%; inconclusive means between about 15% and that limit
Target sequence (P14416 whole entry, looked up): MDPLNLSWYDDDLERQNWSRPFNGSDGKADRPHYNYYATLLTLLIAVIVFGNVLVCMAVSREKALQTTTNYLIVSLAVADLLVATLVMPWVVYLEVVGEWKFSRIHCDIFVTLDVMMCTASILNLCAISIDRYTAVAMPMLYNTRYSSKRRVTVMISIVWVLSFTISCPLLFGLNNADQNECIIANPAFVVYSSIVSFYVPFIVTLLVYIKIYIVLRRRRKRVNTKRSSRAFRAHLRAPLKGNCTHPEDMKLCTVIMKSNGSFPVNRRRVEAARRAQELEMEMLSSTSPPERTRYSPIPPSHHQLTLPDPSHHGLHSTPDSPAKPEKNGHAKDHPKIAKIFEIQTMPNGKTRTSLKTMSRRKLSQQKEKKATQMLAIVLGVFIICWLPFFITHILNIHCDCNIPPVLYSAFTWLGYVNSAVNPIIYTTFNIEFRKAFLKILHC
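Agonist mode: compounds alone added to overnight-plated D2 PathHunter cells for 90 min at 37 C, with 57 uM final dopamine (EC100) defining full response. Beta-arrestin recruitment detected by chemiluminescent reagent, read after 1 h at ambient temperature.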
D2 PAM-1 = Beta-Arrestin HTS for Positive Allosteric Modulators of the Human D2 Dopamine Receptor: Potentiators | potentiation, % (concentration not given with the values) | DiscoveRx D2 beta-arrestin cells, luminescence, 90 min; 100% = 57 uM dopamine signal | 360,000 tested, 0.23% active; in the data active means potentiation above about 50%; inconclusive means mostly about 30% to 49%
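PathHunter beta-arrestin assay in DiscoveRx D2 cells. Compounds were added with an EC20 of dopamine (50 nM final) for 90 min at 37 deg C. Luminescence was read 1 h after detection reagent, with 57 uM dopamine as the EC100 control.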
D2 antagonist = HTS Assay for Allosteric Antagonists of the Human D2 Dopamine Receptor: Primary Screen for Antagonists; D(2) dopamine receptor (Homo sapiens), P14416; HEK293 TREx D2 cells, calcium flux, dopamine EC80; inhibition, % at 10 µM; 340,000 tested, 2% active; in the data active means inhibition above about 30%; inactive means below that, where a call was filed; further: 0% is about no effect
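Inhibition of EC80 dopamine-driven calcium flux, recorded kinetically, defines activity here; cells are a tetracycline-induced HEK293 T-REx line expressing force-coupled D2.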
D2 PAM-2 = HTS Assay for Positive Allosteric Modulators of the Human D2 Dopamine Receptor: Primary Screen for Potentiators; HEK293 T-REx D2, calcium flux, EC20 dopamine potentiation; D(2) dopamine receptor (Homo sapiens), P14416; AID 485347, 2010; potentiation, % at 10 µM; 340,000 tested, 0.34% active;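 active means potentiation over 3 SD above the plate norm, cut at about 30% in these data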; further: 0% is about no effect
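Potentiation of an EC20 dopamine calcium response measured kinetically over 180 s, after a preceding 180 s compound-only read flagging agonists. Cells: inducible Hek293 Trex D2 line, 4000/well, cultured overnight at 30 C before dye loading.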
D2 ag-2 = HTS Assay for Allosteric Agonists of the Human D2 Dopamine Receptor: Primary Screen for Agonists. D(2) dopamine receptor (Homo sapiens), P14416. HEK293 T-REx D2 cells, calcium flux agonist mode. activation, % at 2 µM. 340,000 tested, 0.53% active. AID 485358, 2010;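 active means activation over 3 SD above normal in the single-dose calcium agonist read, cut at about 30% in these data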; further: 0% is about no effect
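Calcium-flux readout, 1 cycle/sec over 180 s following compound pin transfer, in inducible HEK293 Trex D2 cells (force-coupled); dopamine controls included. Positive calcium responses during this window marked compounds as potential agonists.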
D3 arrestin ag = qHTS of D3 Dopamine Receptor Agonist: D3 Dopamine Receptor B-arrestin Agonist Confirmatory Assay. AID 720506, 2013. DiscoveRx D3 beta-arrestin cells, luminescence, 90 min. 2,300 tested, 4% active. Potency, µM (titrated, usually from 76.9 µM), inactives show top-dose activation, most hits filed as activators. shares compounds with D2 ag-2;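 further: potency means the concentration at half of the fitted maximal effect; 100% = dopamine control response; nearly all actives have a fitted effect of over 70% in size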
D2 ag-3 = qHTS of D3 Dopamine Receptor Agonist: D2 Dopamine Receptor B-arrestin Agonist Counterscreen; 2,300 tested, 5.9% active; shares compounds with D2 ag-2; DiscoveRx PathHunter D2 beta-arrestin, luminescence, 90 min; response scale: percent relative to full dopamine signal; Potency, µM (doses to about 76.9 µM), without a hit: top-dose activation, hits mostly activators; further: potency means the concentration at half of the fitted maximal effect; % of control where 0% means no effect; nearly all actives have a fitted effect of over 70% in size
* marks the source's active call; other numbers are inactive results; ? = inconclusive; · = not tested or not shown. Unless noted, the call rests on the fitted dose curve; in most records, active means well fitted activation curve with a large enough effect; inconclusive means small, poorly fitted or top-dose-only effect; inactive means flat fitted curve, though single readings scatter.

SMILES | D2 ag-1 | D2 PAM-1 | D2 antagonist | D2 PAM-2 | D2 ag-2 | D3 arrestin ag | D2 ag-3
COc1ccc(/C=N/NC(=O)c2nnn(-c3nonc3N)c2-c2cccc(OC)c2)cc1 | 2 | 2 | 34* | 22 | 5 | 8% | -1%
CC(C)C(C(=O)Nc1ccc(N2CCOCC2)cc1)N1C(=O)c2ccccc2C1=O (centres undefined) | 1 | 16 | 19 | 2 | 0 | 4% | 4%
CCc1ccc(CN2CCN(c3ncccn3)CC2)cc1 | 75* | ? | 95* | -19 | 77* | ? | 0.56µM*
Cc1cc(=O)oc(C)c1C(=O)NCCCN1CCN(c2ccccc2F)CC1 | 6 | -10 | 47* | -33 | 58* | ? | 9%
CC(C)(C)NCC(O)COc1ccccc1C(C)(C)C (centres undefined) | -2 | -10 | 4 | -4 | 1 | · | ·
Cc1cc(C)c2c(=O)n(CC(=O)NCCCN3CCN(c4ccccc4F)CC3)sc2n1 | 0 | -16 | 53* | -36 | 83* | -13% | 0%
O=C(NC(Nc1nc2ccc([N+](=O)[O-])cc2s1)(C(F)(F)F)C(F)(F)F)c1cccnc1 | -3 | -3 | 8 | -6 | 25 | 12% | -4%
O=C(COc1ccccc1)NCC(c1ccco1)N1CCN(c2ccccc2)CC1 (centres undefined) | -1 | -4 | -11 | 7 | 1 | 1% | 12%
Cc1c(C(=O)N2CCN(c3ccccc3)CC2)oc2c(Cl)cccc12 | 1 | -10 | 13 | 7 | -1 | -6% | -3%
COc1ccc(C)cc1NC(=O)c1cc2c(=O)n3ccccc3nc2n1C | 0 | 2 | 13 | 11 | 1 | · | ·
Cc1c(C)n(C)c2ccc(C(=O)NCCCN3CCN(c4ccccc4F)CC3)cc12 | 9 | -33 | 98* | -39 | 67* | 9% | 14%
CCNC(=O)C(=O)Nc1ccc([N+](=O)[O-])cc1 | -1 | -10 | -23 | -9 | 25 | -1% | -1%
CC(C)OC(=O)c1c(NS(=O)(=O)c2ccccc2)sc2c1CCCC2 | -2 | -1 | 26 | 3 | 1 | -11% | -5%
COC(=O)c1c(-c2ccccc2OC)sc2ccccc12 | -1 | -5 | -8 | -3 | 0 | -5% | -2%
c1ccc(N2CCN(Cc3cn4ccccc4n3)CC2)cc1 | 2 | -16 | 37* | -18 | 70* | -9% | 7%
O=C(CC1SC(=O)N(c2ccccc2)C1=O)Nc1ccc(Br)cc1 (centres undefined) | -7 | -16 | -3 | -3 | 0 | · | ·
C/C(O)=c1/ccc2cccc3nc(C)nc1c23 | 6 | 26 | -2 | 5 | 7 | ? | 21%
O=C(NNC(=S)NC(=O)c1cccnc1)c1ccc(Cl)cc1 | -3 | -10 | · | · | · | · | ·
CN(Cc1ccccc1)C(=O)Cc1ccccc1 | -1 | 0 | 2 | 17 | 1 | · | ·
COC(=O)[C@@]1(Cc2ccc(OC)cc2)[C@@H]2C(=CC(=O)[C@H]2CC(=O)C(=O)N(C)C)CN1C(=O)c1ccccc1 | -2 | 1 | -11 | 5 | 1 | · | ·
CCOc1ccc(C2CC(=O)NC(NC(=O)c3cccc(Cl)c3)=N2)cc1 (centres undefined) | · | · | · | 0 | -1 | · | ·
Cc1cccc(CN2CCN(c3ncccn3)CC2)c1 | ? | ? | 83* | -30 | 87* | ? | 7.9µM*
